Compounds without any hit were thinned out: in the full panel of roughly 83,000, 20% have a hit.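 Activity criterion: percent growth below 10, measured after cells in 96-well plates were exposed to a single compound concentration for 48 hours.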 A number with no mark means an inactive call. Activity calls are given as the source filed them.

This assay relates to HT29 colon. The experiment in a line: NCI-60 one-dose screen, 48 h (100 = growth as untreated, 0 = no growth, -100 = all killed). The settings on record: 10 µM. As for the experimental part:
Growth inhibition of the HT29 human tumor cell line is measured as a screen for anti-cancer activity. Cells are grown in 96 well plates and exposed to the test compound for 48 hours. Compounds are tested at a single concentration, which is 10^-5 M for most compounds. The reported endpoint is percent growth (GI% or GIPRCNT), where numbers from 0 - 100% represent growth inhibition, and numbers from -100% - 0 represent cell death. For example, a value of 40 represents 60% growth inhibition. A value of 0 means no net growth occurred over the course of the experiment. A value of -40 indicates 40% of cells at the beginning of the experiment died by the end of the experiment. A value of -100 means all cells are dead at the end of the experiment.
NCI-60 Human Tumor Cell Lines Screen was performed using the standard one-dose NCI protocol, which is described in more detail at https://dtp.cancer.gov/discovery_development/nci-60/default.htm.
Compounds with GIPRCNT values below 10 were considered active. Activity score was based on GIPRCNT using the following formula: […]
Score is 0 for GIPRCNT values of 100 or above, 50 for GIPRCNT values of 0, and 100 for GIPRCNT values of -100.
For the compound `Cc1cccc(NC(=O)CSc2nc3ccc(F)cc3c(=O)n2-c2ccc(Cl)cc2)c1C`, the growth was 76.3%. Regarding `CN1C/C(=C\c2ccc(O)cc2O)c2[o+]c3cc(O)ccc3cc2C1`, the growth is 44.4%. `COc1ccc(-c2nc(S(=O)(=O)c3ccc(C)cc3)c(S(=O)(=O)CC(=O)N(C)Cc3ccccc3)o2)cc1`: the growth was 8.42% (active). The same measure for `COc1ccccc1[C@H]1C(C(=O)c2ccc(O)cc2)C2(N[C@@H]1c1ccccc1)C(=O)Nc1ccc(Br)cc12` (stereo not given in full): -9.98% (active); for `Cc1cc(C)nc(SCC(=O)Nc2ccc(S(N)(=O)=O)cc2)n1`: 118%; for `COC1=C[C@]23CCC(=O)N2CCc2cc4c(cc2[C@@H]3[C@@H]1OC(=O)CCCC(C)C)OCO4`: 32.2%.

Take `Cc1ccc(C(=O)NNC(=O)CSc2nc3ccccc3c(=O)[nH]2)cc1`: the growth was 111%.

In the case of `CONC[C@]1(C)C=C2C(=O)[C@](C)(O)C3(CC3)C(C)=C2[C@H]1O`, the growth is -12% (active). Consider `Brc1ccc(N/N=C/c2c[nH]c3ccccc23)nc1`, for which the growth is 14%. With `C=CC(=O)Nc1nc(-c2cccc(NS(=O)(=O)c3cccc4c(N(C)C)cccc34)c2)cs1`, the growth is -56.3% (active).

With `CC(=O)Nc1nc(-c2ccc(N3CCN(C)CC3)c(NS(=O)(=O)c3ccc(C(F)(F)F)cc3)c2)cs1`, the growth is -18.7% (active). In the case of `N#Cc1ccc(-c2nn(-c3ccc(C(=O)O)cc3)cc2CNc2cccc(Br)c2)cc1`, the growth was 50.7%. To `CC(=O)NCC1=C(C)C=C2C(=O)[C@](C)(O)C3(CC3)C(C)=C21` belongs -20.4% (active); to `CCOC(=O)C1=C(N)N(c2ccc(C)cc2)C2=C(C(=O)CC(C)(C)C2)C1c1ccccc1OC` (stereo not given), 116%. To `CC(C)(C)c1ccc(NCc2cn(-c3ccc(C(=O)O)cc3)nc2-c2ccc(C#N)cc2)cc1` belongs 3.73% (active); to `CCNCCCn1c2c(c3cc(OC)c(OC)cc3c1=O)C(=O)c1cc3c(nc1-2)OCO3`, 26.1%. Consider `c1ccc(C(=C(c2ccc(OCCN3CCCCC3)cc2)c2ccc(OCCN3CCCCC3)cc2)C2CCCC2)cc1`, for which the growth is -96.2% (active). `O=C1Nc2cc(-c3ccc(NC(=O)c4cccs4)cc3)ccc2/C1=C/c1ccc[nH]1`: the growth was 71.1%. Take `COc1ccc(CN2[C@@H](C(=O)NCc3ccc(C(=O)NO)cc3)Cc3c([nH]c4ccccc34)[C@@H]2C2CC2)cc1`: the growth is 10.9%. Consider `COc1cc(/C=C/C(=O)c2ccc(S(=O)(=O)NCCNc3nc(Nc4ccc(F)cc4)nc(N(C)C)n3)cc2)cc(OC)c1OC`, for which the growth was -56.7% (active). Consider `CNCc1cccc2c1OCCCCCC[C@@](C)(O)CC1(CC1)S(=O)(=O)c1ccc(cc1)-c1cnc(N)c(n1)C(=O)N2`, for which the growth is -87% (active).

Take `O=C1Nc2ccc(Cl)cc2/C1=C/c1cccc(OCc2ccccn2)c1`: the growth was -63.8% (active). For `C=C(C)[C@@H]1CC[C@]2(C(=O)OC)CC[C@]3(C)[C@H](CC[C@@H]4[C@@]5(C)CC[C@H](N)C(C)(C)[C@@H]5CC[C@]43C)[C@@H]12`, the growth is -70.6% (active). `CNC(=O)c1cc(-c2ccc(NC(=O)Nc3ccc(C)cc3)cc2)nc2cccnc12`: the growth was 99.2%. Regarding `COc1ccc(/C(CSc2nnc(-c3c[nH]c4ccccc34)n2-c2ccccc2)=N/O)cc1`, the growth is 32%. The same measure for `O=C(NC(=S)N1CCN(c2ncnc3c2cnn3-c2ccccc2)CC1)c1ccc(Cl)cc1`: 79.1%. The same measure for `O=C(Nc1cc(Cl)cc(Cl)c1)Nc1cc(Cl)cc(Cl)c1`: -20.9% (active); for `Cc1ccn2c(C(=O)c3ccccc3)cc(-c3cc(-c4ccc(N(C)C)cc4)c(C#N)c(N)n3)c2c1`: 63.1%; for `O=C(Cn1cc(CSc2nnc3oc4ccccc4n23)nn1)Nc1ccc(Br)cc1`: 103%. To `COc1ccc2[nH]c(=O)c(CSc3ccc(Nc4nccc(-c5ccc(Cl)cc5)n4)cc3)cc2c1` belongs 104%; to `Cc1ccc(-c2ccc(SCC(=O)Nc3ccc(S(N)(=O)=O)cc3Br)nn2)cc1`, 11.4%; to `CC1(C)[C@@H](NCO)CC[C@]2(C)[C@H]3C(=O)C=C4[C@@H]5C[C@](C)(CO)CC[C@]5(C)CC[C@@]4(C)[C@]3(C)CC[C@@H]12`, 13.9%. As for `CN1C(=O)N(C)C2SC(N/N=C/c3cccs3)=NC21` (stereo not given), the growth is 7.66% (active). For the compound `Nc1nc(Nc2ccccc2)nn1Cc1c(Cl)cccc1Cl`, the growth is 54.4%. Take `COc1ccccc1[C@H]1C(C(=O)c2ccc(Cl)cc2)C2(N[C@@H]1c1ccccc1)C(=O)Nc1ccccc12` (stereo not given in full): the growth was -53.1% (active). For `CC(=C(c1ccc(OCCN2CCCCC2)cc1)c1ccc(OCCN2CCCCC2)cc1)c1ccccc1`, the growth is -26.2% (active).

As for `O=C(CSc1nnc(-c2c[nH]c3ccccc23)n1-c1ccccc1)c1ccc(Br)cc1`, the growth is 57.4%. To `Cc1ccc(-c2nc3ccc(C(=O)N=Nc4c(O)[nH]c5ccc(Br)cc45)cc3[nH]2)cc1` belongs 47.9%; to `Cc1ccc(C(=O)CSc2nnc(-c3c[nH]c4ccccc34)n2-c2ccccc2)cc1`, 7.13% (active); to `COc1cnc2c(c1)C(=O)c1c-2n(CCCNCCO)c(=O)c2cc(OC)c(OC)cc12`, 12.1%.

For the origin of these results see PubChem BioAssay (NCI).
